In all, about 360,000 compounds went through this assay and about 620 (0.17%) were called active.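 The calls were made as follows: active = inhibition above a per-campaign cutoff, the mean of all compounds plus 3 SD (cut at about 60% in these data); inactive = the rest.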 The full list was thinned out, with actives kept by preference.
The compounds below were run against Nuclear receptor coactivator 3 (Homo sapiens) (UniProt Q9Y6Q9) (assay: SRC3 coactivator transcriptional activity inhibitors, primary screen, cell-based, luminescence (AID 588352;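 also: 0% = DMSO-treated cells and 100% = gossypol-treated cells at 36 µM; higher means less SRC3-driven luciferase light from the GAL4 reporter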)). Conditions: HEK293 GAL4-SRC3 luciferase reporter, at 3.6 µM, hits give high values.
Sequence of Nuclear receptor coactivator 3 (Homo sapiens) (Q9Y6Q9 whole entry, looked up, the tested form may be a part): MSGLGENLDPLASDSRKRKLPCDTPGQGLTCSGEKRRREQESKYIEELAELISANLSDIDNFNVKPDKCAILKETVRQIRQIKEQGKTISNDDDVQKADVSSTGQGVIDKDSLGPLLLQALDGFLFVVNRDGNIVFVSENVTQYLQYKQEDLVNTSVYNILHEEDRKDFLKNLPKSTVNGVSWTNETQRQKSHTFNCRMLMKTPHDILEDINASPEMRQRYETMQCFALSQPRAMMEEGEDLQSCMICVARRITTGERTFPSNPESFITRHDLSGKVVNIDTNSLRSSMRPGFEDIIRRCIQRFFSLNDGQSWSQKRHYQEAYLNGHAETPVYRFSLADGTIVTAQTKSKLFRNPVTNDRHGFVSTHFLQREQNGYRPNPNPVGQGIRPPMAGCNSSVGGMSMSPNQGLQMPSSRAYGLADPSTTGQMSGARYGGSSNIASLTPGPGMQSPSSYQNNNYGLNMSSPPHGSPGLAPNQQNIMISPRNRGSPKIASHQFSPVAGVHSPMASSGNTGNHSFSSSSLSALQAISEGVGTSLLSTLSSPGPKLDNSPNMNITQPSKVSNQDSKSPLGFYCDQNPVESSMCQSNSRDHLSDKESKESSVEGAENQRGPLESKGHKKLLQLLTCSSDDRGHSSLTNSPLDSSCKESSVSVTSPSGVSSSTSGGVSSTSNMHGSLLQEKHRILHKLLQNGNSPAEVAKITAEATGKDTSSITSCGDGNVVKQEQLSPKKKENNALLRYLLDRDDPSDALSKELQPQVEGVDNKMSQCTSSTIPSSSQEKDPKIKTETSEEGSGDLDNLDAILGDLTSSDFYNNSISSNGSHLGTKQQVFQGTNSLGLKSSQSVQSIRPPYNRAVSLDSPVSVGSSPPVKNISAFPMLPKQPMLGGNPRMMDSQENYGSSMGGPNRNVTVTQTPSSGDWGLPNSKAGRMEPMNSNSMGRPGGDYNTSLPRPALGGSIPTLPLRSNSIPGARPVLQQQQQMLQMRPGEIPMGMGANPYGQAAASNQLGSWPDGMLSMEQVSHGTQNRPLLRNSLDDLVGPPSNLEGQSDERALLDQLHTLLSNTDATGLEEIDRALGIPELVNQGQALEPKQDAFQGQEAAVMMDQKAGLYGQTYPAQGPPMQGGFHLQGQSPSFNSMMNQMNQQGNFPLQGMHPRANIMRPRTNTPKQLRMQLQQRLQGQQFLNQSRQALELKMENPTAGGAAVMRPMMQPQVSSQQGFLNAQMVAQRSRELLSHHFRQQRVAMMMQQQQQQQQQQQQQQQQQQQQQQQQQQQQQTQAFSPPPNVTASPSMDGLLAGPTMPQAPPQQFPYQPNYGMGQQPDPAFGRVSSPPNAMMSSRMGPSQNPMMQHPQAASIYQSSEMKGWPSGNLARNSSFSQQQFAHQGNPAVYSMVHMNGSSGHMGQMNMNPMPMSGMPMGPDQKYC
With `O=S(=O)(NCCc1ccc(Cl)cc1)c1cccs1` the inhibition was 14% (inactive). In the case of `Cc1ccsc1C(=O)OCC(=O)Nc1cccc(F)c1`, the inhibition is reported as -16.2% (inactive). `C=CC[C@@H](CC(=O)NCCO)C(=O)N[C@H](C)COC(=O)[C@@H](CC=C)CC(=O)OC(C)(C)C` was tested, and the inhibition was 0.5% (inactive). For `COc1ccc(N(C(=O)c2snc(C(N)=O)c2N)C(C(=O)NC2CCCC2)c2ccco2)cc1OC` (stereo unspecified), the inhibition was -3.31% (inactive). `O=C(NNS(=O)(=O)Cc1ccccc1)c1ccc([N+](=O)[O-])cc1` was tested, and the inhibition was -12.1% (inactive). In the case of `CC(C)c1cc(C(N)=O)c(NC(=O)c2cccc(COc3ccc(Br)cc3)c2)s1`, the inhibition is reported as -149% (inactive). `CCc1nnc(NC(=O)CCN(c2ccc(C)cc2)S(=O)(=O)c2ccccc2)s1` was tested, and the inhibition was 3.02% (inactive). `Cc1cc(C)nc(SCc2nnc(SCC(=O)OC3CCCCC3)o2)n1` was tested, and the inhibition was -10.7% (inactive). For `O=C(N/N=C/c1cccc([N+](=O)[O-])c1)C1CC(=O)N(c2ccc(Br)cc2)C1` (stereo unspecified), the inhibition was -0.6% (inactive). With `CN(C)CC(C)(C)CNC(=O)c1cc(Br)cc(Br)c1O` the inhibition was -17% (inactive). For `O=C(Nc1cc(-c2ccccc2)nn1-c1ccccc1F)c1ccc([N+](=O)[O-])cc1`, the inhibition was -5.69% (inactive). `CC(Sc1nnc(Cc2ccc([N+](=O)[O-])cc2)o1)C(N)=O` (stereo unspecified) was tested, and the inhibition was -2.53% (inactive). For `CCCCNC(=O)C1CCCNC1=O` (stereo unspecified), the inhibition was 12.3% (inactive). In the case of `N=c1c2c(-c3ccccc3)c(-c3ccccc3)n(Cc3ccccc3)c2ncn1CCCO`, the inhibition is reported as 62.7% (active). `CCNC(=O)C1(C)CCCN1C(=O)c1ccc(N(C)C)cc1` (stereo unspecified) was tested, and the inhibition was -7.5% (inactive). In the case of `O=C(O)CCc1cccnc1`, the inhibition is reported as -1.19% (inactive). In the case of `CCCNC(=O)C1(C)CCCN(C(=O)c2cccc(OC(C)=O)c2C)C1` (stereo unspecified), the inhibition is reported as -10.9% (inactive). With `Cc1nc2ccccc2n1CC(O)c1ccccc1` (stereo unspecified) the inhibition was -14% (inactive). For `COc1cccc(OCc2cc(/C=N/NC(=O)c3nc(Cl)c(Cl)c(N)c3Cl)ccc2OC)c1`, the inhibition was -12.8% (inactive). For `COc1ccc(CNC(=O)COC(=O)C2=Cc3ccccc3OC2)cc1`, the inhibition was -19.6% (inactive). With `Cc1c(CN2CCC(CO)(CCOc3ccccc3)CC2)[nH]c2ccc(Cl)cc12` the inhibition was -36.5% (inactive). For `Cc1ccc(Cn2c(C)c3cnn(CC(=O)NCCN4CCOCC4)c(=O)c3c2C)cc1`, the inhibition was -3.71% (inactive). With `O=C(COc1ccc(S(=O)(=O)NCCc2ccccc2)cc1)N1CCCC1` the inhibition was 15.7% (inactive). With `Brc1c(CSc2nncc3ccccc23)nc2ccccn12` the inhibition was -11.5% (inactive). With `Cc1cc(C)n(C(=O)c2ccc(C)c(S(=O)(=O)N3CCOCC3)c2)n1` the inhibition was 12.7% (inactive). With `C/C(=C\c1ccccc1)C1NC(=O)c2c(sc3c2CCCC3)N1` (stereo unspecified) the inhibition was 21.8% (inactive). `O=C(O)c1ccccc1C(=O)NC1=NN(c2ccccc2)CC1` was tested, and the inhibition was 3.76% (inactive). With `CC(C)OC(=O)c1cc(NC(=O)C2C3CCC(O3)C2C(=O)O)cc(C(=O)OC(C)C)c1` (stereo unspecified) the inhibition was 6.46% (inactive). `Cc1ccc(NC(=O)NC(=O)CSc2nnc(-c3ccc(OC(F)F)cc3)n2N)c(C)c1` was tested, and the inhibition was -17.3% (inactive). With `COc1ccc(NC2CCCN(C(=O)c3ccccc3-c3ncc[nH]3)C2)cc1` (stereo unspecified) the inhibition was -11.7% (inactive). `CC(C)CC(CO)N1CCN(C(=O)c2ccc(Cl)cc2Cl)CCC1=O` (stereo unspecified) was tested, and the inhibition was 5.22% (inactive). For `CC1CCCCC1NC(=O)c1cc(=O)[nH]c2ccccc12` (stereo unspecified), the inhibition was 9.65% (inactive). `C=CCOC(=O)C1=C[C@@H](c2ccc3c(c2)OCO3)C[C@@H](OCCCCO)O1` was tested, and the inhibition was -13.9% (inactive). `Cc1ccsc1C(=O)OCC(=O)NCCc1ccccc1` was tested, and the inhibition was -54.7% (inactive). With `COc1ccc(C(=O)Nc2ccc(C3(C#N)CCCC3)cc2)cc1OC` the inhibition was -41% (inactive). In the case of `Cc1cc(C)c(C2C3=C(Nc4c2c(C)nn4-c2ccccn2)c2ccccc2C3=O)c(C)c1` (stereo unspecified), the inhibition is reported as 9.07% (inactive). `COC(=O)/C(=C1\Oc2ccc(C(C)(C)C)cc2S1)C(F)(F)F` was tested, and the inhibition was 5.95% (inactive). `Cc1ccc(S(=O)(=O)Nc2ccccc2CNc2c(C)n(C)n(-c3ccccc3)c2=O)cc1` was tested, and the inhibition was 22.2% (inactive). In the case of `COCc1cc(=O)n2[nH]c(C)c(-c3ccccc3)c2n1`, the inhibition is reported as 3.15% (inactive). `O=C(CN1C(=O)c2ccccc2S1(=O)=O)N1CCc2ccccc21` was tested, and the inhibition was 78.1% (active). For `CC[C@H]1CN2CCc3cc(OC)c(OC)cc3[C@@H]2C[C@@H]1C[C@H]1NCCc2cc(OC)c(OC)cc21`, the inhibition was 94.6% (active). For `C=CCSc1nnc(Cn2c(=O)sc3ccccc32)n1C`, the inhibition was 5.67% (inactive). For `COc1ccc(S(=O)(=O)NCC(=O)NC2CC2)cc1OC`, the inhibition was -59% (inactive). For `Cn1cnc(C(F)(F)F)c1-c1ccc([N+](=O)[O-])cc1`, the inhibition was 9.14% (inactive). With `COc1ccc(C(=O)Nc2ccccc2C(=O)N/N=C/c2ccc(O)c(OC)c2)cc1` the inhibition was 69.8% (active). With `CC(OC(=O)c1ccc(NS(=O)(=O)c2ccc3[nH]c(=O)[nH]c3c2)cc1)C(=O)Nc1cccc(Cl)c1Cl` (stereo unspecified) the inhibition was 4.52% (inactive). In the case of `Cc1ccc(S(=O)(=O)NCC(=O)N(CC(=O)NC2CCCCC2)Cc2ccco2)cc1`, the inhibition is reported as 12.3% (inactive). `COC(=O)/C=C(\Oc1ccccc1)C1(O)CCCCC1` was tested, and the inhibition was 9.01% (inactive). `CCCC(NCC(=O)Nc1ccccc1C(=O)NC1CC1)c1ccccc1` (stereo unspecified) was tested, and the inhibition was 4.81% (inactive). For `Cc1ccc(C)c(S(=O)(=O)N2CC(=O)Nc3ccccc32)c1`, the inhibition was 22.6% (inactive). With `COc1cccc2cc(C(=O)NCc3ccc(C)cc3)c(=N)oc12` the inhibition was 14.3% (inactive). With `O=C(NC(Nc1nc2ccc([N+](=O)[O-])cc2s1)(C(F)(F)F)C(F)(F)F)c1ccccc1` the inhibition was 76.7% (active). With `CCC(O)C1CCN(Cc2cn(-c3ccc(OC)cc3)nc2-c2cccc(F)c2)CC1` (stereo unspecified) the inhibition was 14% (inactive). `CSc1cc(C)n(-c2ccccc2C)c(=S)c1C(C)=O` was tested, and the inhibition was -24.7% (inactive). `CN(c1ccc2nc3ccccc3c(=O)n2n1)C1CCCCC1` was tested, and the inhibition was 73.1% (active). For `O=C(NCc1ccco1)C1CCCN1S(=O)(=O)c1ccccc1C(F)(F)F` (stereo unspecified), the inhibition was 8.79% (inactive). For `COc1c(F)c(F)c(C(=O)O)c(Nc2ccccc2C)c1F`, the inhibition was 3.91% (inactive). `O=C(CSc1nnc(-c2ccc([N+](=O)[O-])cc2)o1)Nc1ccccn1` was tested, and the inhibition was -82% (inactive). For `COc1ccc(CNC(=O)CN2C(=O)c3ccccc3S2(=O)=O)cc1`, the inhibition was 0.21% (inactive). In the case of `Clc1ccc(-c2nnc(-c3ccccc3)nc2N2CCSCC2)cc1`, the inhibition is reported as 5.59% (inactive). In the case of `CCc1nc2c(OCCOc3ccccc3)cccn2c1N(C)C(=O)c1cccs1`, the inhibition is reported as -22.5% (inactive). For `COc1ccc(-n2c(C)csc2=S)cc1`, the inhibition was -12.6% (inactive). With `CC(=O)Nc1ccc(-c2ccnc3c2CC(C(=O)NC(C)C)O3)cc1` (stereo unspecified) the inhibition was 10.3% (inactive). `Cc1ccc(C(c2sc3nc(C)nn3c2O)N2CCN(c3ccccc3)CC2)cc1` (stereo unspecified) was tested, and the inhibition was -21.5% (inactive). With `O=C(O)CCC(=O)Nc1ccc(OCC2CCCO2)cc1` (stereo unspecified) the inhibition was 4.7% (inactive). For `O=C(Nc1cc(Br)ccc1F)c1nc[nH]c1C(=O)NCc1ccccc1`, the inhibition was 16.5% (inactive). For `Cc1ccc(CC(=O)Nc2ccc(OC(F)F)c(Cl)c2)cc1C`, the inhibition was 1.82% (inactive). With `Cc1ccc(NC(=O)CCC(=O)N/N=C/c2ccco2)c(C)c1` the inhibition was 16.4% (inactive). For `O=C(O)CCCn1cc(NC(=O)COc2cccc(Cl)c2)cn1`, the inhibition was 19.3% (inactive). `Cc1noc(C)c1C(=O)N1CCC1(C)C(=O)NS(=O)(=O)c1ccc(C#N)cc1` (stereo unspecified) was tested, and the inhibition was -19.1% (inactive). For `Cc1nc(CNS(=O)(=O)c2ccc(Oc3ccccc3)cc2)cs1`, the inhibition was 13.4% (inactive). With `CCOc1cc(C2/C(=C(/O)c3ccc(S(=O)(=O)N4CCCCC4)cc3)C(=O)C(=O)N2CCOC)ccc1O` (stereo unspecified) the inhibition was -17.2% (inactive). With `CCCNC(=O)c1ccc(N2CCC3(CC2)CC(c2ccc(Cl)cc2)=NO3)c([N+](=O)[O-])c1` the inhibition was 0.35% (inactive). `O=C1NC(=Nc2ccc(Cl)cc2)SC1Cc1cccc(Cl)c1Cl` (stereo unspecified) was tested, and the inhibition was 11.5% (inactive). With `CCN(CC(=O)Nc1c(F)cccc1F)C(=O)CN1c2cccc3cccc(c23)S1(=O)=O` the inhibition was -23.2% (inactive). In the case of `CC1(C)CC(=O)C=C(c2ccc(Cl)c(C(F)(F)F)c2)C1`, the inhibition is reported as -9.95% (inactive). For `OCCCNc1nccc(-c2cc(Nc3cccc(Cl)c3)ncn2)n1`, the inhibition was 90.9% (active). With `COc1cccc(/C=C(/CC(=O)Nc2ccc(N3CCOCC3)cc2)c2nc3ccccc3s2)c1` the inhibition was 7.57% (inactive). For `O=C(O)C1CCN(C(=O)c2cc(F)cc3c2OCOC3)CC1`, the inhibition was 1.17% (inactive). In the case of `Cc1cc(NC(=O)CN2C(=O)NC(CC(C)C)C2=O)no1` (stereo unspecified), the inhibition is reported as -3.85% (inactive). For `CC(=O)c1c(C)c[nH]c1C`, the inhibition was 11% (inactive). For `Nc1cccc2c1C(=O)N(Cc1nnc(-c3ccccc3Br)o1)C2=O`, the inhibition was 7.44% (inactive). `Clc1cccc(Cl)c1Cn1nnc(-c2cccs2)n1` was tested, and the inhibition was -55.9% (inactive). In the case of `CCc1nc2ccc(C(=O)NC3CCN(Cc4ccccc4)CC3)cn2c1N(C)CCN1CCOCC1`, the inhibition is reported as 14.3% (inactive). With `O=C(OC12CC3CC(CC(C3)C1)C2)c1ccc(NCc2cc(O)ccc2O)cc1` the inhibition was 74.5% (active). For `O=C(C1=C(O)C(=O)N(CCOCCO)C1c1ccccn1)c1cccs1` (stereo unspecified), the inhibition was 3.48% (inactive). In the case of `CC/C(C)=N/Nc1nc2sc3c(c2c(=O)[nH]1)CC(C)(C)OC3`, the inhibition is reported as -4.5% (inactive). In the case of `O=C(CCNS(=O)(=O)c1ccccc1)NCCSc1ccc(Br)cc1`, the inhibition is reported as -5.67% (inactive). In the case of `Cc1nc2c(ncn2-c2ccccc2)c(=O)n1NC(=O)CN1CCCC1`, the inhibition is reported as 6.67% (inactive). With `CCCCCCCCn1c2c(c(=N)c3c1CCC3)CCCC2` the inhibition was 80% (active). `CC(C)(C)c1ccc(Oc2ccc(N)cc2)cc1` was tested, and the inhibition was 82.3% (active).
